Shown are actives, neighbours in structure and some others; about 12% of the full set was active somewhere.
Gal4-VP16 FLuc: VP16 counterscreen qHTS for inhibitors of ROR gamma transcriptional activity; Drosophila S2 Gal4-VP16 UAS-luciferase, luminescence, 20 h; Potency, µM (top dose mostly 53.6 µM), inactives show at the top dose activity, negative = inhibition, actives largely listed as inhibitors; 3.5% of 310,000 active; AID 2546, 2010;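 further: Gal4-VP16 expression switched on by copper sulfate through the metallothionein promoter; nearly all actives have a fitted effect of over 50% in size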
ALDH1A1 block: qHTS Assay for Inhibitors of Aldehyde Dehydrogenase 1 (ALDH1A1); Purified ALDH1A1, NADH fluorescence, propionaldehyde substrate; Potency, µM (top dose mostly 75.3 µM), for the others: at the top dose activity, negative = inhibition, actives largely listed as inhibitors; 7.3% of 220,000 active; Aldehyde dehydrogenase 1A1 (Homo sapiens), P00352; AID 1030, 2008; active means well fitted inhibition curve with a large enough effect, not every such curve was filed as active; inconclusive means small, poorly fitted or top-dose-only effect, or another doubt; inactive means no such curve, though single readings can be large or run the other way;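 further: plate controls were no enzyme wells and a reference inhibitor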
RORgamma inh: qHTS for inhibitors of ROR gamma transcriptional activity; Nuclear receptor ROR-gamma (Mus musculus), P51450; Drosophila S2 Gal4-RORgamma UAS-luciferase reporter, 20 h; Potency, µM (doses to about 53.6 µM), for inactives: top-dose activity change, negative = inhibition, usual class: inhibitors; 5.4% of 310,000 active; AID 2551, 2010; further: nearly all actives have a fitted effect of over 60% in size
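Luciferase reporter read in Schneider cells carrying Gal4-RORγ (mouse) and UAS-Photinus luciferase; cells given compound 1 h before 700 uM copper sulfate induction, then incubated 20 h at ambient temperature.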
Sfp PPTase inh: qHTS Assay for Inhibitors of Bacillus subtilis Sfp phosphopantetheinyl transferase (PPTase) | Biochemical Sfp PPTase activity, qHTS | Potency, µM, for the others: largest response in the series, negative = inhibition, usual class: inhibitors | 3.5% of 310,000 active;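 further: the enzyme is Sfp with the accession as filed and its product quenches rhodamine fluorescence; 0% = enzyme reaction without inhibitor and -100% = no enzyme wells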
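After 15 min at room temperature with compound, 15 nM Sfp received 5 uM rhodamine-CoA plus 12.5 uM BHQ-2-ybbR (50 mM Hepes pH 7.6, 10 mM MgCl2). Rate came from the fluorescence difference over 30 min, ex 525/em 598 nm.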
PLK1 PBD block: qHTS for Inhibitors of PLK1-PDB (polo-like kinase 1 - polo-box domain): Primary Screen | Plk1 PBD binding of FITC phosphopeptide, fluorescence polarization | Potency, µM, for inactives: max response, negative = inhibition, usual class: inhibitors | 2.8% of 360,000 active; further: series mostly up to about 57 µM; nearly all actives have a fitted effect of over 65% in size
Target sequence (P53350 whole entry, looked up, the tested form may be a part): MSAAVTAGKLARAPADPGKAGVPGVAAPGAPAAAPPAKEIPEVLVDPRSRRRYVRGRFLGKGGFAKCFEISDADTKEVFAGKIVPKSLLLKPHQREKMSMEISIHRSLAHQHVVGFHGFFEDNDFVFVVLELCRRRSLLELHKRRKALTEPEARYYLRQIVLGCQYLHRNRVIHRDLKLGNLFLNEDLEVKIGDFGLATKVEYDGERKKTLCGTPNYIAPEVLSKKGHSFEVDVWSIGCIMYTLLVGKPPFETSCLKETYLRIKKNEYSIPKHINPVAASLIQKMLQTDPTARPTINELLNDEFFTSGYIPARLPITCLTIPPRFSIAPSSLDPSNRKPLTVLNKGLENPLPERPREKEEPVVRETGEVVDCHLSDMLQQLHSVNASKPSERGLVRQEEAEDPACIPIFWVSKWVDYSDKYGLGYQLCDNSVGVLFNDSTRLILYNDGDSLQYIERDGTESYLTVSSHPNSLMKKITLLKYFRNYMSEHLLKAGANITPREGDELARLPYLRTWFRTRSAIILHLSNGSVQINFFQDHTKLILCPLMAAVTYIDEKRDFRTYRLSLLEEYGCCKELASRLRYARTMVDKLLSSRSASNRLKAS
An asterisk follows results filed as active; ? = inconclusive; nt = no result given; [ ] = another dose, or the depositor's remark. Unless noted, the call rests on the fitted dose curve; in most records, active means well fitted curve in the direction sought with a large enough effect; inconclusive means small, poorly fitted or top-dose-only effect, or another doubt; inactive means no such curve, though single readings can be large; an effect the other way counts as inactive or inconclusive. Unless noted, on the % scale 0 is the no-effect control and ±100 the full control effect; potency means the concentration at half of the fitted maximal effect.

SMILES	Gal4-VP16 FLuc	ALDH1A1 block	RORgamma inh	Sfp PPTase inh	PLK1 PBD block
O=C1CCCc2c1cc(-c1ccccc1)n2-c1ccc(O)cc1	1.8%	-3.5%	-16.5%	5.5%	-16.0%
CCOc1cc(/C=C2\C(=O)ON=C2c2ccccc2)cc(Br)c1O	?	nt	?	79.4µM*	?
COc1cccc(OCc2nnc(SCC(=O)NCc3ccco3)n2CCc2ccccc2)c1	-8.1%	22.4µM*	-13.8%	50.1µM*	-19.4%
Cc1cccc(CNc2ccnc(-c3ccc(N(C)C)cc3)n2)c1	?	?	?	39.8µM*	nt
O=C(N/C(=C/c1ccc(Cl)cc1)c1nc2ccccc2[nH]1)c1ccco1	3.8%	?	-1.0%	21.5%	0.8%
O=c1[nH]c(=S)[nH]c2nc(-c3cccs3)cc(C(F)(F)F)c12	-11.5%	nt	11.2µM*	6.0%	-18.3%
COc1ccc(-c2nc3n(c2C)CCC3)cc1	14.3%	nt	?	5.9%	-7.6%
CCC(=O)[C@@]1(C)[C@H](C)C[C@@H]2[C@@H]3CCC4=CC(=O)C=C[C@@]4(C)[C@H]3[C@H](O)C[C@]21C	-12.5%[17 µM]	0.7%[20.9 µM]	-21.3%[2.98 µM]	23.6%	nt
CCc1ccc(-n2c(C)cc(/C=N/NC(=O)OC)c2C)cc1	-0.7%	?	10.5%	-20.1%	-13.5%
O=C(CSc1nc2scc(-c3ccco3)c2c(=O)n1-c1ccccc1)N1CCOCC1	-12.4%	?	?	?	-4.2%
O=C(O)[C@H]1CCCN(CCC=C(c2ccccc2)c2ccccc2)C1	2.8%	-3.6%	-1.5%	1.9%	nt
Nc1nc2c(nc(Br)n2C2O[C@H]3COP(=O)(O)O[C@@H]3C2O)c(=O)[nH]1 (stereo not given in full)	nt	-6.7%	nt	nt	nt
O=C(O)c1cc(NS(=O)(=O)c2ccc(F)cc2)cc(NS(=O)(=O)c2ccc(F)cc2)c1	nt	nt	nt	nt	-1.2%
COc1cc(C=O)c(Br)cc1OCC(=O)NCCc1ccccc1	-6.6%	-5.8%	-17.4%	13.4%	-1.6%
CCOc1ccccc1NC(=S)/C(=C(\[O-])c1ccc2c(c1)OCCO2)[n+]1ccc(CC)cc1	0.6%	20µM*	-21.3%	?	21.2µM*
N#CCCN1CCN(C(=S)c2ccc(-c3cccc(Cl)c3)o2)CC1	2.1%	11.2µM*	-3.5%[10 µM]	44.7µM*	-27.5%
COc1ccc(N2C(=O)CC(N3CCN(S(=O)(=O)c4c(C)cc(C)cc4C)CC3)C2=O)cc1 (stereo not given)	nt	nt	nt	nt	-3.3%
COc1ccc(N2C(=O)CC(N3CCC(O)(c4cccc(C(F)(F)F)c4)CC3)C2=O)cc1 (stereo not given)	?	?	2.51µM*	-1.0%	-17.8%
Cc1cccc(NC(=S)N(CCN(C)C)C(C)c2ccccn2)c1 (stereo not given)	-13.1%	0.1%	11.2µM*	3.5%	-4.1%
CCOc1ccccc1NC(=S)NCC1CCCO1 (stereo not given)	?	-11.1%	11.2µM*	-8.8%	-7.1%
COc1ncc2ncc(=O)n(C[C@H]3CCCO3)c2n1	-0.3%	?	-18.1%	26.0%	nt
CCOc1ccc2c(c1)c(=O)c(S(=O)(=O)c1ccc(CC)cc1)cn2C	0.1%	nt	-25.8%	3.1%	-7.9%
O=C(Nc1ccc(NC(=O)c2ccco2)nc1)c1ccco1	-22.1%[10 µM]	9.3%	7.94µM*	17.7%	-13.0%
CCN(CC)S(=O)(=O)c1ccc2oc(C(=O)NCc3ccc(C)cc3)c(C)c2c1	-3.1%	-6.9%	13.7%	25.1µM*	?
COC(=O)Cn1c(=O)c(C)nc2ccccc21	6.8%	?	-31.3%	9.8%	29.9µM*
SMILES	Gal4-VP16 FLuc	ALDH1A1 block	RORgamma inh	Sfp PPTase inh	PLK1 PBD block
Cc1nc2scc(C)n2c(=O)c1S(=O)(=O)NCCc1ccccc1	1.4%	nt	6.6%	20.7%	11.9µM*
C/C=C/COC(=O)C1=C(C)NC(=O)NC1c1ccc2c(c1)OCO2 (stereo not given)	-14.5%	nt	15.4%	3.0%	-1.5%
O=C1NC(=Nc2ccccc2)/C(=C/c2ccco2)S1	2.8%	?	?	22.4µM*	-9.3%
Cc1ccsc1/C=C/c1ccc2ccccc2n1	?	-14.4%	10µM*	-20.7%	25.4%
CCOC(=O)c1c(C)oc2c1c(C(c1cccnc1)N1CCN(C)CC1)c(O)c1ccccc12 (stereo not given)	0.9%	12.6µM*	-11.6%	-26.1%	nt
NC[C@](O)(CS(=O)(=O)O)c1ccc(Cl)cc1	4.3%	5.6%	7.2%	-2.1%	nt
O=C(CNC(=S)N(CCCN1CCOCC1)Cc1cccs1)NCCN1CCOCC1	-6.1%	-3.1%	-5.4%	5.4%	-10.0%
COc1ccc2c(c1)OCC(Cc1ccc(OC)c(OC)c1)C2O (stereo not given)	-13.4%	0.8%	?	8.4%	nt
Cc1cccc(NC(=O)CN2CCN(C(=O)c3cnn(Cc4ccccc4)c3)CC2)c1C	nt	nt	nt	nt	1.6%
Cc1cccc(OCc2n[nH]c(=S)n2-c2ccccc2)c1	?	6.4%	2.24µM*	10.5%	-25.7%
COCCn1c(=O)c(-c2cccc(C#N)c2)nc2cnc(N3CCNCC3)nc21	-13.4%	?	-11.6%	4.2%	nt
CCOC1=C2[C@@H](CN(S(=O)(=O)c3ccc(C)cc3)[C@H]2c2cccs2)[C@H]2C(=O)N(c3ccccc3)C(=O)[C@H]2C1	nt	nt	nt	nt	9.2%
CC(C)Oc1ccc(S(=O)(=O)N2CCOCC2)cc1NC(=O)c1ccc(Cl)c(S(=O)(=O)N2CCOCC2)c1	nt	nt	nt	nt	0.3%
CCC(Sc1nc2cc3c(cc2c(=O)n1Cc1ccco1)OCO3)C(=O)Nc1ccccc1OC (stereo not given)	-5.6%	1.12µM*	-7.5%	?	-8.2%
Cc1[nH]ccc(=O)c1Cc1c(Cl)cccc1Cl	1.7%	nt	11.2%	5.7%	0.5%
Nc1cc(N)nc(SCc2cc(=O)oc3cc4c(cc23)CCC4)n1	6.0%	?	6.9%	6.1%	26.7µM*
O=C(CCl)NCCN1C(=O)S/C(=C\c2cccnc2)C1=O	?	1.58µM*	?	3.0%	-20.5%
Cc1ccc(-c2nn(-c3ccccc3)cc2CC(=S)N2CCOCC2)cc1	?	nt	17.8µM*	8.7%	-13.9%
O=c1oc2ccccc2nc1/C=C(O)/C=C/c1ccc(F)cc1	-67.1%	-136.8%	?	79.4µM*	3.3%
CCc1c(-c2n[nH]c(=S)n2Cc2ccccc2)csc1C	7.94µM*	10µM*	2.24µM*	-10.6%	-11.2%
Nc1ccccc1/C=C/c1ccccc1N	nt	nt	nt	nt	-19.8%
CCOC(=O)c1oc2nc(C)c3c(c2c1N)CC(C)(C)OC3	-5.5%	?	-6.8%	-1.6%	11.9µM*
CSCCC(C(=O)NC(C)(C)C)n1c(-c2ccc(C)cc2)nc2ccccc21 (stereo not given)	nt	nt	nt	nt	6.8%
